Source: PubChem BioAssay
Shown are actives, neighbours in structure and some others; about 3.7% of the full set was active somewhere.
Mtb UGM inh: Mtb UDP-galactopyranose mutase inhibition; purified UGM, fluorescence polarization probe displacement; P9WIQ1; inhibition, % at 10 µM; 320,000 compounds, 0.06% hits; in the data active means inhibition above about 10%, passing the limit was not always enough; inconclusive means no clear call, values can overlap the other calls
FadD28 binding: M. tuberculosis FadD28 bisubstrate binding inhibition. FadD28 bisubstrate probe binding, fluorescence polarization. inhibition, % at 12.5 µM. 360,000 compounds, 0.22% hits; in the data active means inhibition above about 8.5%, passing the limit was not always enough; inconclusive means no clear call, values can overlap the other calls
Mtb betalactam: beta-lactam sensitization of Mtb H37Rv | M. tuberculosis H37Rv growth with meropenem, percent inhibition | inhibition, % at 25 µM | 330,000 compounds, 0.27% hits | AID 434955; call rule not given here;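 further: growth measured after seven days incubation then overnight dye step; 0% = bacteria only wells and 100% = bacteria with antibiotic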
Mtb FBA inh: Mtb fructose-bisphosphate aldolase inhibition. P9WQA3. purified M. tuberculosis FBA, fluorescence read-out. inhibition, % at 1 µM. 360,000 compounds, 2.3% hits. AID 588726; in the data active means inhibition above about 27%;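 further: 0% = vehicle and 100% = reference inhibitor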
Target sequence (P9WQA3 whole entry, looked up): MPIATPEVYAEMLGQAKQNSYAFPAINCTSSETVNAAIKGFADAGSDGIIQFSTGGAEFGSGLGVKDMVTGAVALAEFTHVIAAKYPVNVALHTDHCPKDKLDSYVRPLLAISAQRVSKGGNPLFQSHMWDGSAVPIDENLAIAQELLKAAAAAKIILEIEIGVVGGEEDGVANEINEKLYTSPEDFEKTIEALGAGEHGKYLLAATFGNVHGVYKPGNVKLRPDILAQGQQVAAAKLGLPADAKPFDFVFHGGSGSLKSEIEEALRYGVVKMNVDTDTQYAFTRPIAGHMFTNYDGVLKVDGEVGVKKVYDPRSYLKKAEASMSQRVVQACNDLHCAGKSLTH
GDH-TPI inh: GDH-TPI coupled enzyme inhibition counter-screen. GDH-TPI coupled enzyme counterscreen, NADH absorbance. inhibition, % at 4.8 µM. 360,000 compounds, 1.2% hits; in the data active means inhibition above about 30%;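 further: 0% = DMSO wells and 100% = wells lacking the enzyme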
Rv3671c protease: inhibitors of M. tuberculosis serine protease Rv3671c; inhibition, % at 5.96 µM; 320,000 compounds, 0.048% hits; AID 2606; P9WHR9; in the data active means inhibition above about 38%;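 further: extracellular domain of Rv3671c used as enzyme; 0% = enzyme with DMSO and 100% = no enzyme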
* hit, by the source's call; ? = inconclusive; . = no result given; + = active, no number.

SMILES | Mtb UGM inh | FadD28 binding | Mtb betalactam | Mtb FBA inh | GDH-TPI inh | Rv3671c protease
Cc1ccc(/C=C(\C#N)C(=O)NCC2CCCO2)o1 (configuration not stated) | 1 | 0 | -3 | 2 | 22 | -12
Cc1ccccc1OCCCn1cc(C(=O)C(=O)N2CCOCC2)c2ccccc21 | -4 | 1 | -1 | 152* | 11 | -1
Cc1ccc(/C=N/NC(=O)c2nnn(-c3nonc3N)c2CN(C)c2ccccc2)s1 | -2 | -4 | 1 | -1 | 34* | -7
Cc1ccc(-n2ccc(=O)c(C(=O)Nc3ccc(S(=O)(=O)Nc4nccc(C)n4)cc3)n2)cc1 | 1 | 1 | 1 | -4 | 35* | 4
Cc1c(C#N)c2n(c1C)CCCC(=O)N2 | . | -1 | . | 2 | 1 | .
Cc1ccc(OC(=O)c2ccccc2)cc1C | . | -4 | . | -6 | -3 | .
CSc1ncnc2c1ncn2CCCNCCCc1ccccc1 | . | -2 | . | 3 | 10 | .
Cc1cc(NC(=O)c2ccc3sc([C@@H]4O[C@H](CO)[C@H](O)[C@H](O)[C@H]4O)nc3c2)n(C)n1 | . | -1 | . | -1 | 7 | .
O=C(NCCN1CCOCC1)c1ccc(Cl)c(S(=O)(=O)NCc2ccccc2)c1 | -1 | -1 | -1 | 4 | 1 | 0
COCCNC(=O)CSc1nc2cc(OC)c(OC)cc2c(=O)n1CCC1=CCCCC1 | . | -1 | . | -1 | 8 | .
CC1CCC2(CC1)NC(=O)N(CC(=O)NC(C)c1ccc(F)c(F)c1)C2=O (configuration not stated) | 1 | -1 | -2 | -1 | 2 | 0
Cc1ccc(-c2cnc(-c3ccncc3)o2)cc1 | 2 | -3 | 6 | + | 19 | -4
NS(=O)(=O)c1ccc(CNC(=O)C(Cc2ccccc2)NS(=O)(=O)c2ccccc2F)cc1 (configuration not stated) | -4 | 16* | -4 | 0 | 0 | -1
Cc1ccc(Nc2nc(N)c(C#N)c(CC#N)c2C#N)cc1 | -3 | -1 | 0 | -2 | 38* | -6
O=C(O)CCCNc1cc(N2CCN(C(=O)c3ccco3)CC2)c2noc3c2c1C(=O)c1ccccc1-3 | 1 | 18* | 15 | -3 | 10 | 1
CCOC(=O)c1c(C)oc2ccc(O)c(CN3CCCCC3)c12 | 2 | -3 | 7 | -2 | -8 | 5
COc1cccc(-c2c(C(=O)N/N=C/c3ccc(C)o3)nnn2-c2nonc2N)c1 | 1 | -4 | 16 | -1 | 47* | -2
CC(C)CC1NC(=O)c2ccccc2-n2c1nc1ccc(F)cc1c2=O (configuration not stated) | -1 | . | -5 | . | . | 1
O=C(NCC1(c2ccccc2)CCCC1)c1ccc(Br)cc1 | 0 | -2 | 25 | -1 | 9 | -13
COc1cc(C(=O)N/N=C/c2cn(Cc3ccccc3)c3ccccc23)ccc1O | 1 | 1 | 0 | -1 | 37* | .
O=C(O)CCCN1C(=O)/C(=C/c2ccc(-c3nc4ccccc4s3)o2)SC1=S | 0 | 8.6* | 73 | -3 | 8 | -4
COc1ccccc1NC(=O)c1sc2nc(Cc3ccccc3)cc(C(F)(F)F)c2c1N | 30* | 1 | 0 | 1 | 8 | -2
Cc1cc2oc(=O)cc(CN3CCOCC3)c2cc1C | -2 | -3 | -4 | -3 | 18 | 1
COc1ccc(/C=N/NC(=O)C(=O)NCc2cccnc2)cc1OC | -1 | -2 | 2 | 4 | 28 | 4
CCn1c(O)c(N=NC(=O)CNC(=O)c2cccnc2)c2ccccc21 | . | 1 | . | 4 | 37* | .
SMILES | Mtb UGM inh | FadD28 binding | Mtb betalactam | Mtb FBA inh | GDH-TPI inh | Rv3671c protease
CC12CC[C@H]3[C@@H](CCC4(O)C[C@H](O)CCC34/C=N/NC(=O)c3ccc(O)cc3)C1(O)CCC2C1=CC(=O)OC1 (some centres not stated) | -1 | -1 | -4 | 2 | 10 | -5
Cc1cccc(NC(=O)CNC(=O)COC(=O)c2ccc(C(C)(C)C)cc2)c1C | 2 | -1 | 1 | 4 | 6 | -2
C[C@@H]1CN([C@@H](C)CO)C(=O)c2cc(Br)cnc2O[C@H]1CN(C)C(=O)c1ccncc1 | . | -1 | . | 2 | 6 | .
CCOC(=O)Nc1ccc([N+](=O)[O-])cc1OC | -5 | 0 | 1 | 0 | 14 | -1
COc1cc(OC)cc(C(=O)N2CCN(S(=O)(=O)c3ccc4c(c3)OCCO4)CC2)c1 | . | -1 | . | 0 | 3 | .
COc1ccc(OC)c(NC(=O)CSc2ncnc3sc(C)cc23)c1 | . | 14* | . | 0 | 9 | .
CC(=O)C(=Nc1ccc(Cl)cc1Cl)NNc1cccc(Cl)c1 | 0 | 0 | 94 | 1 | 31* | -4
O=C(NC(=S)N1CCCC1)c1cccc([N+](=O)[O-])c1 | -3 | -2 | 76 | -1 | 7 | 2
CCCCN1CC(COCc2ccccc2)Oc2cccc(Oc3ccc(C)cc3)c2S1(=O)=O (configuration not stated) | . | -1 | . | -1 | 7 | .
CCN(CC)C(=O)C1=C(C)N(CCCOC)C(=O)C(CC(=O)NCCc2ccccn2)C1 (configuration not stated) | . | -2 | . | -1 | -2 | .
CCCCCCSc1cccc(-c2nc3ccc(C)cn3c2NCc2ccccc2)c1 | 3 | -4 | 5 | 36* | 9 | -3
Cc1c(Cl)c(=O)oc2cc(OC(C)C)ccc12 | 0 | -2 | -3 | + | 25 | -11
COc1ccccc1CCC(=O)Nc1ccc2c(c1)c(=O)n(C)n2C | . | -4 | . | 189* | 8 | .
O=c1c2c(nc(NCCO)n1CC1CCCCC1)-c1ccccc1CC21CCCC1 | 1 | -3 | 24 | 43* | 12 | -2
COc1cc(C(=O)NCC(=O)OCC(=O)Nc2ncc(Cl)cc2Cl)cc(OC)c1OC | 1 | -3 | 3 | 0 | -6 | -2
CCc1[nH]nc(C(=O)N2CCCC(C(=O)c3cccc(OC(C)C)c3)C2)c1C (configuration not stated) | 0 | 0 | -2 | 164* | -4 | -5
Cc1ccc(S(=O)(=O)N2CCN(CC(=O)N/N=C/c3ccccc3OCC(=O)O)CC2)cc1 | 2 | . | 6 | . | . | 15
OC(c1ccccc1)c1nc(-c2cncnc2)cs1 (configuration not stated) | . | -2 | . | -3 | -1 | .
O=C(NCc1cccs1)c1cnc2sccn2c1=O | 2 | 0 | 2 | 2 | 45* | -6
O=C1/C(=C/c2cccnc2)Oc2cc(OS(=O)(=O)c3ccccc3)ccc21 | 0 | 1 | 99 | 4 | 46* | 0
N#Cc1nc(-c2ccccc2F)oc1N1CCCCC1 | 1 | -1 | -4 | + | 20 | 8
CCn1ncc(Br)c1C(=O)Nc1ccc(-c2ccno2)cc1 | 3 | -4 | 4 | -3 | 8 | -12
O=C(CCN1C(=O)S/C(=C\c2ccccc2)C1=O)N1CCCCC1 | -5 | -2 | -5 | -10 | 10 | 6
CC(C)(C)c1ccc(C(=O)NCc2cccnc2)cc1 | 1 | 0 | 4 | -2 | 10 | -3
